Experimental data taken from the supplement of paper PMC6555819.

Each sequence was assayed on VDR:RXRa (NR concentration 270 nM, RXRa partner concentration 90 nM) (assay: PBM binding z-score (relative to random genomic background probes); higher = stronger binding; sequences stand for … in GC…GCGATTGACAGCGTAGAATGAAGG).
Procedure: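 Protein-binding microarray (Agilent 4x180K custom design, double-stranded 60-nt probes: 5' GC cap, 34-nt variable region, 24-nt constant primer region; full probe sequence given). Purified or IVT nuclear receptor:RXRα heterodimers (3:1 NR:RXRα, mostly 270:90 nM) or homodimers were incubated for 1 h in PBS with 2% milk and no ligand, then detected with Alexa488 antibodies. Fluorescence from o1-orientation probes (~5 replicates averaged) was converted to z-scores against 500 random hg19 background probes. Variable regions are seed direct-repeat (DR0–DR5) sites, all their single-nucleotide variants and half-site ablations.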

Row | Sequence | PBM binding z-score
1 | CTCGAAAGGTGGTGCTCAGGTGAGTATACCAAAC | -0.508
2 | CTAACTAGGTCACAGAGGTCAAAGTCCGTGCGTA | 8.06
3 | CCGAGTAGGTTACGAGGGGGCATTGAGTGCGAAT | 6.16
4 | TAGCCTAGGTCATGGGCCTGTATACCACGCGAAC | 1.98
5 | TTTAGTTGGTCAAAGGTCACACACTCGAAATGCG | 5.36
6 | TAGCCTAGGTCATTGGACCAGTATAGTACGCATC | 2.08
7 | ACTAGAAGGCCAAGGGTCACTCAAGATTAGTCCG | 3.26
8 | AGTCAAAGGTCAGGACGAGGTAACGTAAAGCACG | 4.83
9 | CTATGTAGGCTAAGGGGGTCATTCAGTTTGAAAG | 6.41
10 | CTATGTAGGATAAGGGGGTCATTCAGTTTGAAAG | 6.5
11 | TCGAGTAGGTTACGGTGGCATTCAGGGATGAAGA | 0.16
12 | ACTTACGGGTCAAGGAGGTTATAGCACGCGTATA | 6.7
13 | TTACCAAGGTTAAAGGTCGTTGATGCACGCCTTG | 4.55
14 | CTCGAAAGGTCGTGGTCAGGTGAGTATACCAAAC | 3.61
15 | TAGCCTAGGTCCTTCAGGGGCCAGTATAGAAAGC | -0.708
16 | TAGCCTAGGACATGCGGGCCAGTATAGTGTCGGC | -0.777
17 | CGAACTAGGTCAAAGGACAATGAAAGGCGACGTA | 1.73
18 | CTATATAGGTTAAGGGGGTCATTCAGTTTGAAAG | 7.71
19 | CGTCCAAGGTCAGTGAGGTCAGTGAATGCCGAGT | 7.42
20 | CATACACGGTCAGCTAGGCCAGAGTAGGGACGGC | -0.0494

Row | Sequence | PBM binding z-score
21 | TTACCAAGGTGAAAGGTCGGTGATGCACGCCTTG | 1.38
22 | TCTAGTTGGTGACGGAGGTCACACACGACGGGTA | 3.98
23 | CGAACTAGGTCAAAGGGCAGTGAAAGGCGACGTA | 2.63
24 | ATATGAAGGTTAGGGTCATTCAGAAAGTAGGGAA | 4.6
25 | CAAACTAGGTCAAGAGGTCAAACTCCGCTTCCCG | 6.49
26 | ACTTACGGGTCAACGAAGTTATAGCACGCGTATA | 4.19
27 | CGTCCAAGGTCAGATAGGTCAGTGAATGCCGAGT | 4.9
28 | CGTCCAAGGTCAAAGGTCAGGGAAGAGATGACGG | 6.71
29 | ACTAGTTGCTCAGCTGAGGTCACACACAATTCGG | 3.65
30 | TCTGCTAGGTCAGTTGGGCAGCTAACGAGCTGCC | -0.0977
31 | ATATGTAGCTTAGGGTCATTCAGAAAGTAGGGAA | 4.27
32 | CTATGCAGGTTAAGGGGGTCATTCAGTTTGAAAG | 7.5
33 | GATACAGGGTCAGCTAGAGGGCAGAGTATGGAAA | 4.22
34 | CGTCCAAGGTCAAGGTCACTGAAAGAGACTCGAA | 5.49
35 | CGAACTAGGTCACCAGGCCAGTGAAGAGGTTGGA | 1.71
36 | ATCGAAACGTCGTGAGGTGAGTATACAGAAAGGC | -0.25
37 | CGAACTAGGTCATAGGACAGTGAAAGGCGACGTA | 1.47
38 | TTACAAAGGTGAAAGGTCGTTGATGCACGCCTTG | 4.35
39 | AGTCAAAGTTCAGTAGGTAACGTAAGATTCAGCT | 2.4
40 | TCTCGGAGGACACGAAGGTCAAAGCTTTCCAGAG | 3.87
